# Assay outcomes as filed in PubChem BioAssay.
# This is a sample that favours compounds with a hit; in the whole collection about 3.2% have one here.
# APOBEC3G inh: blocks human APOBEC3G single-stranded DNA deamination; recombinant A3G, ssDNA deamination FAM/TAMRA fluorescence; inhibition, % at 20 µM; hit rate 0.28% among 330,000; AID 493012;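 active = inhibition of at least 40% at 20 µM, with no more than 30% in the related APOBEC3A deaminase screen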;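 also: plate controls were DMSO wells with A3G for no effect and wells lacking A3G enzyme for full effect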
# NTR1 agonist: agonists of human neurotensin receptor NTR1 | AID 493036 | hit rate 0.17% among 330,000 | P30989 | activation, % at 20 µM | NTR1-U2OS beta-arrestin-GFP spot imaging, agonist mode;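 active = activation at or above 40% of the spot to cytoplasm intensity ratio, with at least 20 cells analyzed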;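 also: 0% = DMSO without peptide and 100% = 100 nM NTR1 peptide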
# Target sequence (P30989 whole entry, looked up): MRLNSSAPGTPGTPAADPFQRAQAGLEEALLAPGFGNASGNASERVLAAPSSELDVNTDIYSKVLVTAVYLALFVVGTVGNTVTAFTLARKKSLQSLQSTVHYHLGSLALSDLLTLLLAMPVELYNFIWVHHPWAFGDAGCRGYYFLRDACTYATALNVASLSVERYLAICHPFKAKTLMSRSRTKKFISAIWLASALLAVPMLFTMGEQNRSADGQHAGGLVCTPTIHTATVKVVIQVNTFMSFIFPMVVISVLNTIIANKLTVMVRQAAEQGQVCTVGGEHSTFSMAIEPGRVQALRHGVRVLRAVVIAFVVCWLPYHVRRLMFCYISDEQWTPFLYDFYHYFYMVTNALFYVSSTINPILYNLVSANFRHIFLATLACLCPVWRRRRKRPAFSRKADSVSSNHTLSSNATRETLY
# AHR activator: activators of human aryl hydrocarbon receptor | P35869 | hit rate 2.5% among 320,000 | AHR-responsive luciferase reporter cells, luminescence | activation, % at 5 µM; in the data active = activation above about 47%;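 also: 0% = vehicle wells and 100% = reference agonist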
# APOBEC3A inh: human APOBEC3A DNA deaminase inhibition; P31941; recombinant A3A, FAM/TAMRA ssDNA deamination fluorescence; inhibition, % at 20 µM; hit rate 0.41% among 330,000; AID 493011;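 active = at least 40% inhibition at 20 µM here, with at most 30% in a related deaminase screen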;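 also: plate controls were A3A with DMSO for no effect and wells lacking A3A enzyme for full effect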
# Target sequence (P31941 whole entry, looked up): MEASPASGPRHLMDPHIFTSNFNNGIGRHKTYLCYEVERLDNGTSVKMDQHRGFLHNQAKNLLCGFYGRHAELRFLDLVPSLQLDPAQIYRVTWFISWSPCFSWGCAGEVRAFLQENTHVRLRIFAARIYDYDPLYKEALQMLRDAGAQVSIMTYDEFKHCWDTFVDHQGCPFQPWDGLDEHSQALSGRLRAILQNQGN
# Starred values were filed as active, the others as inactive; . = no result given.
SMILES,APOBEC3G inh,NTR1 agonist,AHR activator,APOBEC3A inh
COc1ccccc1C1(O)CCN(CC(=O)Nc2nc(-c3ccccc3)cs2)CC1,-9.1,7.4,8.7,4.7
COc1ccc(-c2ccc(NS(=O)(=O)c3cc([N+](=O)[O-])c(C)c([N+](=O)[O-])c3)cc2)nn1,-4.2,0.5,2.5,-0.2
CN1C(=O)C2(N=c3ccccc3=N2)c2ccccc21,-1.4,0.7,51.4*,4.1
CC(=O)Nc1cccc(NC(=O)Nc2cccc(F)c2)c1,-4.9,0.4,48.9*,-0.7
COCc1ccc(CN2CCc3c([nH]c4ccccc34)C2CC(C)C)o1 (stereo not drawn),-4.4,0.8,14.7,-0.9
O=C(Nc1ccc2c(c1)OCO2)c1cc(Cl)ccn1,-4.2,-0.9,66.5*,14.9
COc1ccc(-c2nc(NC(=O)c3[nH]c(C)c(C(C)=O)c3C)sc2C)cc1,-2.6,34.9,18.2,2.6
Cc1ccc(N(C(=O)c2csnn2)C(C(=O)NC2CCCCC2)c2ccccn2)cc1 (stereo not drawn),-6.7,-0.6,1.2,-1.4
CC(C)c1nnc(SCC(=O)Nc2ccc3c(c2)OCO3)n1C,0.3,-1.8,13.8,1.7
COCCNC(=O)Cn1nc(-c2ccc(C)cc2)c2ccccc2c1=O,-6.6,-1.2,3.2,-2.0
Cc1cc(C)n(C(=O)/C(C#N)=C/N(C)C)n1,5.1,-1.8,4.7,2.2
CN(C)c1cc(N/N=C\c2ccccc2)nc(N(C)C)n1,-2.6,6.0,54.4*,-1.6
Cc1ccc(S(=O)(=O)NC(C)(C)CN2CCC(Cc3ccccc3)CC2)cc1,-8.2,11.3,2.8,-0.8
CN(C(=O)c1ccc(Br)o1)C1(C)CCS(=O)(=O)C1 (stereo not drawn),3.9,0.2,-0.5,-1.0
CC(C)(C)C(=O)[C@@H]1[C@@H]2C(=O)N(C3CCCCC3)C(=O)[C@@H]2[C@H]2c3ccccc3C=CN12,1.4,2.1,92.6*,-0.5
OC1=C(O)c2nc3cc(F)ccc3nc21,-5.9,0.5,14.2,1.6
O=C(CSc1ccc2nnc(-c3ccccn3)n2n1)Nc1ccc2c(c1)OCO2,-3.1,-1.0,53.0*,-1.6
CCOc1cc(-c2nc3ccccc3s2)ccc1O,-6.6,3.6,1.7,-4.4
Cc1cc([N+](=O)[O-])ccc1NC(=O)CCC(=O)N1CCCCCC1,-6.1,1.7,-1.5,-1.7
CC1=CC(=C2C(=O)c3ccccc3C2=O)C=C(C)O1,2.7,0.8,7.2,2.2
O=C(Nc1ccc(-c2nc3ccccc3s2)cc1)C1=COCCO1,-9.5,-0.2,50.0*,-2.5
Cc1[nH]c(C)c(S(=O)(=O)N2CCN(c3cccc(Cl)c3)CC2)c1C(=O)N1CCCC1,-2.7,1.3,49.5*,-1.2
Cc1ccc(C)c(C(=O)Nc2nc3ccccc3[nH]2)c1,-3.4,1.9,48.1*,1.0
Cn1c(/C=C/c2ccc(Cl)cc2)nc2ccccc2c1=O,-0.2,2.7,48.8*,-6.0
Cc1cc(C(=O)Nc2ccc3c(c2)OCO3)no1,-5.2,-0.5,58.2*,-1.6
SMILES,APOBEC3G inh,NTR1 agonist,AHR activator,APOBEC3A inh
O=C(N/N=C\c1cn[nH]c1-c1ccccc1)c1ccc([N+](=O)[O-])cc1,0.9,-1.6,16.6,0.2
COc1cc(/C=N/Nc2nc3ccccc3[nH]2)ccc1O,1.6,-0.3,55.0*,1.1
Cc1cc(C)c2c(-n3cccc3)c(C(=O)O)sc2n1,3.3,-0.9,1.6,0.8
CCN(CC)c1ncnc2c1[nH]c1ccccc12,-5.7,-0.4,64.6*,-2.5
COc1ccc(CNCc2c(O)c(Cl)cc3c(C)c(C)c(=O)oc23)c(OC)c1,-3.7,-1.7,6.2,-2.1
COc1ccc2nc(/N=C\N(C)C)sc2c1,-0.8,5.8,36.1,0.3
O=C(O)/C=C\C(=O)Nc1ccccc1C#Cc1ccccc1,-5.6,1.7,22.2,-5.0
COc1ccc(-c2cc3c(=O)n(CC(=O)N4CCN(C)CC4)ncn3n2)cc1,-5.6,-1.0,73.0*,-1.7
Cc1cc(Cl)nc(SCC(=O)c2ccccc2)n1,-3.7,2.5,61.3*,-2.5
CN1CCc2c(sc(/N=C/c3cc(Cl)ccc3O)c2C#N)C1,-6.6,0.7,10.6,1.2
COc1ccc(C/C(C)=N\NC(=O)c2c[nH]c3ccccc23)cc1OC,-5.4,-0.3,52.8*,-4.3
COc1ccc(NC(=O)Nc2nnc(Cc3ccccc3)s2)cc1,0.7,-0.2,16.1,-0.7
O=C1Nc2cc(C(F)(F)F)ccc2N2CCCCC12 (stereo not drawn),7.1,-0.8,73.8*,1.4
C/C(=N\NC(=O)OC(C)(C)C)c1ccc(-n2ccnc2)cc1,-2.8,2.2,68.3*,-1.2
O=C(NNc1nc(-c2ccccc2)cs1)c1ccco1,-3.4,0.7,71.7*,0.4
COc1ccc(-c2nc(NC(=O)Cn3c(=O)oc4ccccc43)sc2C)cc1,-7.4,5.5,69.8*,-3.1
O=C(/C=C/c1ccccc1O)c1ccco1,-0.5,9.9,-4.8,-3.3
Cc1cc(N)c(-n2cc3c(=O)n(C)c(=O)n(C)c3c2)cc1C,0.7,1.5,55.7*,-2.8
CC[n+]1c(/C=C/Nc2ccccc2)sc2ccccc21,27.2,2.9,14.9,34.4
O=C1NC2=C(CCc3ccccc32)C(c2ccc(Br)cc2)N1 (stereo not drawn),-4.4,7.3,60.6*,-3.5
COc1ccc(C)cc1NC(=O)C(OC(=O)c1cc(C)oc1C)c1ccccc1 (stereo not drawn),-3.3,3.3,73.5*,-1.4
CCNC(=O)n1cc(-n2cncn2)c(-c2ccc(Cl)cc2)n1,-7.5,-0.7,6.5,-6.6
CCOC(=O)c1ccc(NCc2nc3ccccc3n2C)cc1,-4.3,-0.6,59.3*,-0.5
CCCOc1ncnc2c1[nH]c1ccccc12,-2.6,0.1,79.9*,0.0
C/C(=N\NC(=O)c1ccccc1)c1ccc(-n2ccnc2)cc1,-2.4,-2.5,20.9,1.3
SMILES,APOBEC3G inh,NTR1 agonist,AHR activator,APOBEC3A inh
O=C1C(NS(=O)(=O)c2ccccc2)=C(N2CCN(c3ccc(F)cc3)CC2)C(=O)c2ccccc21,0.0,15.5,65.7*,-2.1
Cc1cc(C)cc(NC(=S)NCc2ccc3[nH]c4c(c3c2)CCCC4)c1,-8.2,2.5,22.0,-3.7
COc1ccc(NC(=O)C(=O)c2cn(CC(=O)N3CCOCC3)c3ccccc23)cc1OC,-7.3,-0.2,2.5,-3.3
Cc1cc(C)nc(N/N=C/c2cn[nH]c2-c2ccc(F)cc2)n1,-13.6,-0.7,45.6,-3.8
Cc1ccccc1NC(=O)/C(C#N)=C/c1ccsc1,-4.0,0.6,70.1*,6.5
O=C(NC(=S)Nc1ccc(O)cc1)c1ccccc1Cl,-7.0,1.7,22.6,-0.4
COc1ccc(CCNC(=O)Cn2nnc(C(=O)Nc3cc(C)ccc3C)c2N)cc1OC,-5.4,-0.5,12.0,-4.1
Clc1ccc(/C=N/Nc2ncnc3ccccc23)cc1Cl,-8.2,14.9,57.9*,-4.7
Cc1ccc(OCC(=O)NC(=S)Nc2ccc(Br)cn2)cc1C,-9.5,8.6,0.5,-6.2
Cn1nccc1C(=O)N1CCN(S(=O)(=O)c2ccc(Br)s2)CC1,-0.6,0.2,-2.1,0.7
CC(=O)c1cc2c(cc1N/C(=N/S(=O)(=O)c1ccccc1)c1ccc(Cl)cc1)OCO2,-8.6,15.1,94.1*,0.3
